Assay results published in PubChem BioAssay (Tox21).
Several values for one entry are separate records, joined by “and”; a condition that tells them apart may be missing. Identical values can stand only once. Results filed as inconclusive are left out. Where a call stands in place of a potency, no number is given. Where a structure was tested more than once in an assay, its records may differ in their call. Activity calls are given as the source filed them. Unless noted, calls come from the whole dose curve; as a rule, active = well fitted curve in the direction sought with a large enough effect in the repeat runs; inconclusive = weak or mixed curves; inactive = no such curve, though single readings can be large; an effect the other way counts as inactive or inconclusive.

Experiments:
[1] = qHTS assay to identify aromatase inhibitors - cell viability counter screen (AID 743084);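 note: cells stimulated with testosterone during compound exposure; nearly all actives have a fitted effect of over 55% in size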; note: potency is the fitted concentration of half-maximal effect
[2] = molecular target: Aryl hydrocarbon receptor (Homo sapiens) (UniProt P35869); experiment: qHTS assay to identify small molecule that activate the aryl hydrocarbon receptor (AhR) signaling pathway (AID 743085); note: nearly all actives have a fitted effect of over 15% in size; note: potency is the fitted concentration of half-maximal effect;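 for activation: HG2L7.5c1 human HepG2 liver cells with stably integrated DRE-driven firefly reporter; series mostly up to about 70 µM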
Aryl hydrocarbon receptor (Homo sapiens), sequence (P35869 whole entry, looked up): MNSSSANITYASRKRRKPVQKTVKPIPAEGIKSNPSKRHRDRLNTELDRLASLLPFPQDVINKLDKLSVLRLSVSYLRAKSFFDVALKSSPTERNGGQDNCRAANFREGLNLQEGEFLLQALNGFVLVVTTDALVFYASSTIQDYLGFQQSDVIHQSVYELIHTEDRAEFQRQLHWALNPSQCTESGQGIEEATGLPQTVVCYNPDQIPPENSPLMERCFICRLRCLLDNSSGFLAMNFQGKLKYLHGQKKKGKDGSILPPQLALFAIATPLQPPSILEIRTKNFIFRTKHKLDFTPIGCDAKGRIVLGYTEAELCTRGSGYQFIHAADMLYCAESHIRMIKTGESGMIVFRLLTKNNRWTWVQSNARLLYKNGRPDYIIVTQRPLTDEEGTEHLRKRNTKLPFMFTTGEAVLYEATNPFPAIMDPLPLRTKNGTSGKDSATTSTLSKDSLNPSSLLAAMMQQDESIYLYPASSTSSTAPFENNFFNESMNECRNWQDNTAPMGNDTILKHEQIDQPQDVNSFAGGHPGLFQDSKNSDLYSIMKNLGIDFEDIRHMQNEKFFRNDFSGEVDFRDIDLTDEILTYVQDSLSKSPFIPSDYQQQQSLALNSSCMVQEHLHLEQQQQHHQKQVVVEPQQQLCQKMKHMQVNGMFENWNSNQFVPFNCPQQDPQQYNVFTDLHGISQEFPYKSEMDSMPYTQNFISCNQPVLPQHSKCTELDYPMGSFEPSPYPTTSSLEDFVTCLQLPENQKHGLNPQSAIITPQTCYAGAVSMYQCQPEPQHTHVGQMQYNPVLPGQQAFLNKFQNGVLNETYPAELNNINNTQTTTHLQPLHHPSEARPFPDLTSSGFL
In short: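 HepG2 cells stably carrying a 20-DRE firefly luciferase reporter (HG2L7.5c1) treated with compound for 24 hr at 37C. Luciferase read by ONE-Glo luminescence, with CellTiter-Fluor viability read first.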

[3] = qHTS assay to identify small molecule that activate the aryl hydrocarbon receptor (AhR) signaling pathway - cell viability counter screen (AID 743086); note: nearly all actives have a fitted effect of over 45% in size; note: potency is the fitted concentration of half-maximal effect
In short: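 Cytotoxicity counter screen: CellTiter-Fluor signal (30 min, 37 C) in 4000 HepG2 cells/well carrying the DRE-luciferase reporter, following 24 h compound exposure at 37 C.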

[4] = qHTS assay to identify small molecule antagonists of the peroxisome proliferator-activated receptor gamma (PPARg) signaling pathway - cell viability counter screen (AID 743194); note: nearly all actives have a fitted effect of over 55% in size; note: potency is the fitted concentration of half-maximal effect
In short: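 Viability was measured as CellTiter-Glo luminescence in GeneBLAzer PPARg UAS-bla HEK293H cells. These cells had been exposed 17 h at 37 C to compounds together with rosiglitazone at 50 nM final, with the beta-lactamase readout taken in the same wells.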

[5] = qHTS assay for small molecule agonists of the antioxidant response element (ARE) signaling pathway - cell viability counter screen (AID 743203; calls by dose curve; note: nearly all actives have a fitted effect of over 55% in size; note: potency is the fitted concentration of half-maximal effect)
In short: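 Viability counter screen: CellTiter-Glo luminescence, read after 30 min at room temperature, in ARE-bla HepG2 wells. Compound exposure lasted 16 h at 37C/5% CO2, following a 5 h pre-incubation of the cells after plating.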

[6] = qHTS assay for small molecule activators of the heat shock response signaling pathway - cell viability counter screen (AID 743209); note: nearly all actives have a fitted effect of over 50% in size; note: potency is the fitted concentration of half-maximal effect
In short: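 Cytotoxicity counter screen run in the same wells as the heat-shock bla reporter assay: HeLa HSE-bla cells, 5 h compound exposure at 37 C, viability read by CellTiter-Glo luminescence.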

[7] = qHTS assay for small molecule activators of the heat shock response signaling pathway (AID 743210; active = well fitted activation curve with a large enough effect in the signal ratio in the repeat runs, with a control signal flat, not every such curve was filed as active; the % refers to the signal ratio;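 note: HeLa cells with beta-lactamase reporter driven by heat shock elements; series mostly up to about 63 µM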)
In short: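 Fluorescence from a cleaved B/G FRET substrate (2.5 h, room temp) reports HSE-driven beta-lactamase in HeLa cells treated 5 h at 37 C with DMSO-dissolved compounds.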

[8] = molecular target: Peroxisome proliferator-activated receptor delta (Homo sapiens) (UniProt Q03181); experiment: qHTS assay to identify small molecule agonists of the peroxisome proliferator-activated receptor delta (PPARd) signaling pathway (AID 743212; calls by dose curve;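 note: HEK293H cells with PPARd UAS beta-lactamase reporter GeneBLAzer system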)
Peroxisome proliferator-activated receptor delta (Homo sapiens), sequence (Q03181 whole entry, looked up): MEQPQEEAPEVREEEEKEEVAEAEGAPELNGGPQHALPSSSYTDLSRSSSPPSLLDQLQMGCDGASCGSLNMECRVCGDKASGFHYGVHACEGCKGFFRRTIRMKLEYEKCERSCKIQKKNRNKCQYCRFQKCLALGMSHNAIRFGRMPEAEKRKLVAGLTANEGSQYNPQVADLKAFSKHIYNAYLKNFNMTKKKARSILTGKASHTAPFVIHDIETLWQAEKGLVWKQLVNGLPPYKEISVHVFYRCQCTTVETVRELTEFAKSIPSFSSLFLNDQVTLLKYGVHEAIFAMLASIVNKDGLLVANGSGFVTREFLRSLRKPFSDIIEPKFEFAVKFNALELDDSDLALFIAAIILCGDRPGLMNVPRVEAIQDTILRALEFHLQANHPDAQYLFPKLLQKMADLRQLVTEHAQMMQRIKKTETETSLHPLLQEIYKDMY
In short: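 Steps: seed PPARd-bla HEK293H cells; incubate 5 h, 37 C, 5% CO2; add compounds in DMSO; incubate, 37 C; add LiveBLAzer B/G FRET substrate; hold 2 h at room temperature; measure fluorescence.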

[9] = qHTS assay to identify small molecule antagonists of the peroxisome proliferator-activated receptor delta (PPARd) signaling pathway - cell viability counter screen (AID 743213); note: nearly all actives have a fitted effect of over 50% in size; note: potency is the fitted concentration of half-maximal effect
In short: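 Cytotoxicity counter screen: CellTiter-Glo luminescence read 30 min after addition, in the same wells as the reporter assay. There, PPARd UAS-bla HEK293H cells (3000/well) were treated 17 h at 37 C with compound and 300 nM L165041.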

[10] = molecular target: Peroxisome proliferator-activated receptor delta (Homo sapiens) (UniProt Q03181); experiment: qHTS assay to identify small molecule antagonists of the peroxisome proliferator-activated receptor delta (PPARd) signaling pathway (AID 743215; active = well fitted inhibition curve with a large enough effect in the signal ratio in the repeat runs, not every such curve was filed as active; the % refers to the signal ratio;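 note: cells stimulated with agonist L165041 at 300 nM final during compound exposure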; note: potency is the fitted concentration of half-maximal effect)
In short: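 Agonist L165041 (300 nM final) added with compound to PPARd-bla HEK293H UAS-bla reporter cells; 17 h incubation at 37 C. Read-out: LiveBLAzer FRET substrate, 2 h at room temperature, fluorescence intensity.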

[11] = molecular target: Bile acid receptor (Homo sapiens) (UniProt Q96RI1); experiment: qHTS assay to identify small molecule antagonists of the farnesoid-X-receptor (FXR) signaling pathway (AID 743217; active = well fitted inhibition curve with a large enough effect in the signal ratio in the repeat runs, not every such curve was filed as active; the % refers to the signal ratio)
Bile acid receptor (Homo sapiens), sequence (Q96RI1 whole entry, looked up): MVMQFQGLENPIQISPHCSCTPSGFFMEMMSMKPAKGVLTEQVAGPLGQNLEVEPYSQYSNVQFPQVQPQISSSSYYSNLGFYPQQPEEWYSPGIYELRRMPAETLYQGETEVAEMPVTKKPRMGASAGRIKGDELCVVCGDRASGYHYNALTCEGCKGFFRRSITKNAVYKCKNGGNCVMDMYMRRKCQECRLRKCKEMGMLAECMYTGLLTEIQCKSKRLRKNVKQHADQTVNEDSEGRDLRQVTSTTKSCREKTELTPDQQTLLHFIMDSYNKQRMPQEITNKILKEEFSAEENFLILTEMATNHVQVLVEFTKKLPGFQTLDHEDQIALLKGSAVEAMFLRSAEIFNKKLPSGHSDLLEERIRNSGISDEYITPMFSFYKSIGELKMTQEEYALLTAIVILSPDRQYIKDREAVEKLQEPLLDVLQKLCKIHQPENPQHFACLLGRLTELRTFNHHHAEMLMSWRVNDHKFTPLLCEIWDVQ
In short: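 Antagonist mode: chenodeoxycholic acid at 50 uM final stimulates a UAS-driven beta-lactamase reporter in HEK 293T FXR-bla cells during 16 h, 37C compound exposure. Read-out is FRET substrate fluorescence after 2 h at room temperature.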

[12] = molecular target: Bile acid receptor (Homo sapiens) (UniProt Q96RI1); experiment: qHTS assay to identify small molecule agonists of the farnesoid-X-receptor (FXR) signaling pathway (AID 743220; active = well fitted activation curve with a large enough effect in the signal ratio in the repeat runs, not every such curve was filed as active; the % refers to the signal ratio)
In short: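 FXR-UAS-bla HEK 293T cells carrying a UAS-driven beta-lactamase reporter were plated for 5 h at 37C/5% CO2, then exposed to DMSO-dissolved Tox21 10K compounds for 16 h at 37C. A LiveBLAzer B/G FRET substrate was loaded for 2 h at room temperature before fluorescence reading.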

[13] = qHTS assay to identify small molecule antagonists of the farnesoid-X-receptor (FXR) signaling pathway - cell viability counter screen (AID 743221; active = well fitted cell-killing curve with a large enough effect in the repeat runs, not every such curve was filed as active; note: nearly all actives have a fitted effect of over 50% in size; note: potency is the fitted concentration of half-maximal effect)
In short: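 GeneBLAzer FXR-UAS-bla HEK 293T cells, compound plus chenodeoxycholic acid (50 uM final), 16 h at 37 C. CellTiter-Glo added to the same wells after the beta-lactamase read; luminescence read after 30 min at room temperature as viability.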

[14] = molecular target: Vitamin D3 receptor (Homo sapiens) (UniProt P11473); experiment: qHTS assay to identify small molecule agonists of the vitamin D receptor (VDR) signaling pathway (AID 743222; calls by dose curve)
Vitamin D3 receptor (Homo sapiens), sequence (P11473 whole entry, looked up): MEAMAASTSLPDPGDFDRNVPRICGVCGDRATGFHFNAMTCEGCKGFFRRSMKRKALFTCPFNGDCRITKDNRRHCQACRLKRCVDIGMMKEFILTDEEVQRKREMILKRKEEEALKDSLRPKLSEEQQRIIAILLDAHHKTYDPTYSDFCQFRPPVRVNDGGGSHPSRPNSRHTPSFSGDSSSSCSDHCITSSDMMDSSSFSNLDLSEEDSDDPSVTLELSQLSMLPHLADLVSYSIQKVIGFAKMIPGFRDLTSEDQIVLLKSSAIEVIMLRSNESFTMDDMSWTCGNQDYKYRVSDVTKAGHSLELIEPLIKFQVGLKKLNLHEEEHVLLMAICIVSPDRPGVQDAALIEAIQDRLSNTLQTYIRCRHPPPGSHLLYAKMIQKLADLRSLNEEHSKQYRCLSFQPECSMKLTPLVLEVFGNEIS
In short: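 Agonist mode, beta-lactamase reporter: fluorescence from LiveBLAzer B/G FRET substrate (2 h, room temperature) read after 16 h compound treatment at 37 C of VDR-bla cells, which were pre-incubated 4 h after seeding.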

[15] = molecular target: Vitamin D3 receptor (Homo sapiens) (UniProt P11473); experiment: qHTS assay to identify small molecule antagonists of the vitamin D receptor (VDR) signaling pathway (AID 743223; active = well fitted inhibition curve with a large enough effect in the signal ratio in the repeat runs, not every such curve was filed as active; the % refers to the signal ratio; note: potency is the fitted concentration of half-maximal effect)
In short: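 VDR-bla cells were treated with compound plus 3 nM final 1alpha,25-dihydroxyvitamin D3 for 16 h at 37C. Beta-lactamase reporter read by B/G FRET substrate fluorescence after 2 h at room temperature. qHTS format.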

[16] = qHTS assay for small molecule agonists of the antioxidant response element (ARE) signaling pathway (AID 743202; active = well fitted activation curve with a large enough effect in the signal ratio in the repeat runs, not every such curve was filed as active; the % refers to the signal ratio)
In short: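 Beta-lactamase reporter activity, read as fluorescence intensity, reflects ARE/Nrf2 pathway induction in HepG2 cells after 16 h compound exposure at 37 C; substrate loading was 2 h at room temperature.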

[17] = qHTS assay to identify small molecule agonists of the peroxisome proliferator-activated receptor delta (PPARd) signaling pathway - cell viability counter screen (AID 743211); note: nearly all actives have a fitted effect of over 55% in size; note: potency is the fitted concentration of half-maximal effect
In short: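 PPARd-bla HEK293H cells (3000/well) were pre-incubated 5 h at 37 C, then exposed to compound for 17 h at 37 C. After 2 h with LiveBLAzer substrate, CellTiter-Glo was added to the same wells; luminescence read after 30 min at room temperature.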

[18] = qHTS assay to identify small molecule agonists of the farnesoid-X-receptor (FXR) signaling pathway - cell viability counter screen (AID 743218); note: nearly all actives have a fitted effect of over 45% in size; note: potency is the fitted concentration of half-maximal effect
In short: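 Viability counter screen in the same wells: CellTiter-Glo luminescence, 30 min room-temperature incubation, measured after the beta-lactamase read. Cells were GeneBLAzer FXR-UAS-bla HEK 293T, compound-treated 16 h at 37C.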

[19] = molecular target: Peroxisome proliferator-activated receptor gamma (Homo sapiens) (UniProt P37231); experiment: qHTS assay to identify small molecule agonists of the peroxisome proliferator-activated receptor gamma (PPARg) signaling pathway (AID 743094; active = well fitted activation curve with a large enough effect in the signal ratio in the repeat runs, not every such curve was filed as active; the % refers to the signal ratio)
Peroxisome proliferator-activated receptor gamma (Homo sapiens), sequence (P37231 whole entry, looked up): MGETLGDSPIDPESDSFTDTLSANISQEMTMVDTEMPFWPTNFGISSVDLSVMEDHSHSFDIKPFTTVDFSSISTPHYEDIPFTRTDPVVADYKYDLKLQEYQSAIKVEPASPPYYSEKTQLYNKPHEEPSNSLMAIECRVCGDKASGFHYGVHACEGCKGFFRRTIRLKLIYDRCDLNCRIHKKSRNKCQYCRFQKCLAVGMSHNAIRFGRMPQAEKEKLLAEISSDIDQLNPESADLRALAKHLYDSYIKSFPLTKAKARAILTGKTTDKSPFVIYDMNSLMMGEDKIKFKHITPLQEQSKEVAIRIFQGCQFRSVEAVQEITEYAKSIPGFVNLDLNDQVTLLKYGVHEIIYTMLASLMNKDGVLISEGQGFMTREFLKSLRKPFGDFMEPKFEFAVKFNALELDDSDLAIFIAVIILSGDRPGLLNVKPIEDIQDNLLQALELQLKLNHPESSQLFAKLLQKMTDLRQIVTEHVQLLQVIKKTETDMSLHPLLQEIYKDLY
In short: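 Agonist activity was taken from a beta-lactamase reporter (FRET substrate, 1 h at room temperature) in HEK293H cells carrying a PPARg UAS-bla construct. Compounds in DMSO were incubated 17 h at 37C after a 5 h cell pre-incubation.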

[20] = molecular target: Peroxisome proliferator-activated receptor gamma (Homo sapiens) (UniProt P37231); experiment: qHTS assay to identify small molecule antagonists of the peroxisome proliferator-activated receptor gamma (PPARg) signaling pathway (AID 743191; calls by dose curve; note: series mostly up to about 63 µM; nearly all actives have a fitted effect of over 30% in size)
In short: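 Beta-lactamase reporter under UAS control in HEK293H PPARg-bla cells; compound treatment 17 h at 37C. Read-out: fluorescence intensity after 1 h room-temperature incubation with LiveBLAzer B/G FRET substrate.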

| SMILES | Potency [1] | Potency [2] | Potency [3] | Potency [4] | Potency [5] | Potency [6] | outcome [7] | Potency [8] | Potency [9] | Potency [10] | Potency [11] | outcome [12] | Potency [13] | Potency [14] | Potency [15] | Potency [16] | Potency [17] | Potency [18] | Potency [19] | Potency [20] |
| --- | --- | --- | --- | --- | --- | --- | --- | --- | --- | --- | --- | --- | --- | --- | --- | --- | --- | --- | --- | --- |
| CCc1nc(N)nc(N)c1-c1ccc(Cl)cc1 | inactive | inactive | inactive | inactive | 5.31 µM (active) | inactive | inactive | inactive | inactive | inactive | inactive | inactive | 24.9 µM (active) | inactive | inactive | – | – | – | – | – |
| CC(=O)CC(c1ccccc1)c1c(O)c2ccccc2oc1=O (stereo not drawn) | – | – | inactive | inactive | inactive | inactive | – | – | inactive | – | – | – | – | inactive | inactive | inactive | inactive | inactive | – | – |
| COc1ccc2cc(S(=O)(=O)N[C@H](CC(=O)N[C@H](Cc3ccc(CN4[C@H](C)CCC[C@@H]4C)cc3)C(=O)N(C)C(C)C)c3ccc4c(c3)OCO4)ccc2c1 | 46 µM (active) | inactive | 23 µM (active) | 46.3 µM (active) | 18.3 µM (active) | inactive | inactive | – | 29.2 µM (active) | – | – | inactive | – | inactive | – | – | 14.7 µM (active) | 26.1 µM (active) | – | – |
| CN(C)C(=O)Nc1ccc(Cl)c(Cl)c1 | inactive | – | inactive | inactive | inactive | inactive | inactive | inactive | inactive | inactive | – | – | – | – | – | inactive | inactive | inactive | inactive | inactive |
| O=C(Nc1ncc([N+](=O)[O-])s1)c1cccs1 | – | 2.98 µM (active) | inactive | – | – | – | inactive | inactive | – | inactive | inactive | inactive | – | inactive | inactive | – | – | – | – | – |
| COc1ccc(OC(F)(F)F)cc1CN[C@H]1CCCN[C@H]1c1ccccc1 | inactive | inactive | 54.5 µM (active) | inactive | 27.3 µM (active) | inactive | inactive | – | 43.6 µM (active) | – | – | – | – | inactive | – | – | 43.6 µM (active) | 43.6 µM (active) | – | – |
| CCCCC(CC)C(=O)O (stereo not drawn) | inactive | – | inactive | inactive | inactive | inactive | inactive | inactive | inactive | inactive | – | – | – | – | – | inactive | inactive | inactive | inactive | inactive |
| Nc1ccc2c(c1)CN1C(=O)c3ccccc3C1=N2 | – | – | – | inactive | inactive | inactive | inactive | – | – | – | – | inactive | – | – | – | – | inactive | inactive | – | – |
| Cc1ccc(S(=O)(=O)O)cc1 | inactive | – | inactive | inactive | inactive | inactive | – | – | inactive | – | – | – | inactive | – | – | inactive | inactive | inactive | – | – |
| CCCCCCCCCCCC[N+](C)(C)Cc1ccccc1 | inactive and 67.3 µM (active) | inactive | 59.2 µM (active) | 17 µM (active) and 15 µM (active) and 26.6 µM (active) | 26.8 µM (active) and 29.7 µM (active) | 34 µM (active) and 18.9 µM (active) and 16.8 µM (active) | – | – | 19.1 µM (active) and 18.9 µM (active) and 15 µM (active) | 26.6 µM (active) | – | – | – | inactive | 42.8 µM (active) and 53.2 µM (active) | – | 27 µM (active) and 18.9 µM (active) and 23.7 µM (active) | 17 µM (active) and 21.2 µM (active) | – | – |
| O=C1NS(=O)(=O)c2ccccc21 | inactive | – | inactive | inactive | inactive | inactive | – | – | inactive | – | – | – | – | – | – | inactive | inactive | inactive | – | – |
